We go through 7 sequences from paper PMC7862700, “An all-to-all approach to the identification of sequence-specific readers for epigenetic DNA modifications on cytosine”.

Test in all cases: DAPPL (digital affinity profiling via proximity ligation, sequencing); 10 mM Tris-HCl pH 7.5, 50 mM NaCl, 1 mM DTT, 4% glycerol, room temperature, 30 min; GST-TFs on glutathione beads, 16-mer random dsDNA library, 0.1% formaldehyde crosslink after washing; high values mean tight binding
The target of one experiment is T1, FEV (Homo sapiens, UniProt Q99581 1-238).
T1 sequence: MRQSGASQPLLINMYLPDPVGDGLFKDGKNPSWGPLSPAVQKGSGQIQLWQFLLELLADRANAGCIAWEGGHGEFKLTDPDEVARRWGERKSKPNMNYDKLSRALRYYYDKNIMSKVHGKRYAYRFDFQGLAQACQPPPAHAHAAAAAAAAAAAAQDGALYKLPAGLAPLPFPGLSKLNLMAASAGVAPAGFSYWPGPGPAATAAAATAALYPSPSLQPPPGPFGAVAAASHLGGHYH
The settings on record: protein: recombinant; tags: N-terminal GST; dsDNA, one strand shown. The gist of the method: (§1)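 Human transcription factors were made in yeast as GST fusions, captured on glutathione beads and barcoded with DNA. With a tag-only sample included, the pool was incubated with 200 nmole of a random double-stranded 16-mer DNA library in Tris/NaCl/DTT/glycerol buffer at room temperature for 30 min, then crosslinked with 0.1% formaldehyde after washing, ligated by proximity, amplified and sequenced. For binding signal, each hexamer's read frequency for a factor is divided by its frequency for the tag-only sample.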

The next experiment deals with ETV5 (Homo sapiens, UniProt P41161 1-510). As to conditions: protein: recombinant; tags: N-terminal GST; dsDNA, one strand shown. The essentials:
as §1

The next experiment addresses HSF1 (Homo sapiens, UniProt Q00613 1-529). As to conditions: protein: recombinant; tags: N-terminal GST; chain copies: 3; dsDNA, one strand shown. The gist of the method: as §1
In another experiment the target is T2, SPIC (Homo sapiens, UniProt Q8N5J4 1-248).
T2 sequence: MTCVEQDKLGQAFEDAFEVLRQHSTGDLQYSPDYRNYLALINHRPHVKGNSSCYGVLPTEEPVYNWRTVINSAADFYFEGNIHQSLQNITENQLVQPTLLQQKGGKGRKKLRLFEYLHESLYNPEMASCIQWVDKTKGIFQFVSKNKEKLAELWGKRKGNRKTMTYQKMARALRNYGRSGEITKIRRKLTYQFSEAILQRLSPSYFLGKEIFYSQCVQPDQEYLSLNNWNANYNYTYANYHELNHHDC
As to conditions: protein: recombinant; tags: N-terminal GST; dsDNA, one strand shown. The essentials: as §1

The target in a further experiment is ELF4 (Homo sapiens, UniProt Q99607 1-663). The settings on record: protein: recombinant; tags: N-terminal GST; dsDNA, one strand shown. The essentials:
as §1

A further experiment addresses T3, ELK4 (Homo sapiens, UniProt P28324-2 1-405).
T3 sequence: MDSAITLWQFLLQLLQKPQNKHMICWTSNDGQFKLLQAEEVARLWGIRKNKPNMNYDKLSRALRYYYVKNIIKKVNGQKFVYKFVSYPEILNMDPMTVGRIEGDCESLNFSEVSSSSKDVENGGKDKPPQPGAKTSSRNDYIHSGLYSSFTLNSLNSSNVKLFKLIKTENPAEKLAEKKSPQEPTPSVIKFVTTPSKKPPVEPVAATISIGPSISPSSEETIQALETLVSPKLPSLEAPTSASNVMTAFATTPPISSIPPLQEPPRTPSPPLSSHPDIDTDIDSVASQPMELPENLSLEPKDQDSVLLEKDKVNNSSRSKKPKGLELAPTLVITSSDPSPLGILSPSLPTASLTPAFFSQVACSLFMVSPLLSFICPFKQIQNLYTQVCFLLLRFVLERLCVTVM
As to conditions: protein: recombinant; tags: N-terminal GST; dsDNA, one strand shown. The gist of the method:
as §1

Another experiment deals with T4, ETV2 (Homo sapiens, UniProt O00321 1-342).
T4 sequence: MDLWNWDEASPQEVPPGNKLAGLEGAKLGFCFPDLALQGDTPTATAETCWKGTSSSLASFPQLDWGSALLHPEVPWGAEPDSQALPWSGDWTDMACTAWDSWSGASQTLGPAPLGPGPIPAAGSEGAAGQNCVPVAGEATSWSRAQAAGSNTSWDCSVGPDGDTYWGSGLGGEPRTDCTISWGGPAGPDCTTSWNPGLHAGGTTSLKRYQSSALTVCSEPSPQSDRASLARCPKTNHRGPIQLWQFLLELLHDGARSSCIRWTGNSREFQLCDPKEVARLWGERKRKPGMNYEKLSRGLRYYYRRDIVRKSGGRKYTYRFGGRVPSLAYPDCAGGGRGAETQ
As to conditions: protein: recombinant; tags: N-terminal GST; dsDNA, one strand shown. The essentials: as §1

For another experiment, the target named is T5, ELF3 (Homo sapiens, UniProt P78545 1-371).
T5 sequence: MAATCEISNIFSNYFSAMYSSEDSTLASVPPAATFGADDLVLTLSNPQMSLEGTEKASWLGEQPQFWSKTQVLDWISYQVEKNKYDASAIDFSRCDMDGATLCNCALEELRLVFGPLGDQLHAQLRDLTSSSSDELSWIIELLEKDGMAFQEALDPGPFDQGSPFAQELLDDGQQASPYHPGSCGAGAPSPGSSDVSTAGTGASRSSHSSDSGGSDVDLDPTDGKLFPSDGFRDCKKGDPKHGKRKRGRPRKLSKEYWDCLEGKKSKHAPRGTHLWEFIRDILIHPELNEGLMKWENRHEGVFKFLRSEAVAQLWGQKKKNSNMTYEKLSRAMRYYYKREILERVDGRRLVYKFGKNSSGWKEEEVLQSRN
The settings on record: protein: recombinant; tags: N-terminal GST; dsDNA, one strand shown. The essentials:
as §1

The next experiment concerns the target CRX (Homo sapiens, UniProt O43186 1-299). The settings on record: protein: recombinant; tags: N-terminal GST; dsDNA, one strand shown. The gist of the method: as §1
In a further experiment the target is ETV1 (Homo sapiens, UniProt P50549 1-477). As to conditions: protein: recombinant; tags: N-terminal GST; dsDNA, one strand shown. The gist of the method: as §1
Chain of ETV1 (P50549 whole entry): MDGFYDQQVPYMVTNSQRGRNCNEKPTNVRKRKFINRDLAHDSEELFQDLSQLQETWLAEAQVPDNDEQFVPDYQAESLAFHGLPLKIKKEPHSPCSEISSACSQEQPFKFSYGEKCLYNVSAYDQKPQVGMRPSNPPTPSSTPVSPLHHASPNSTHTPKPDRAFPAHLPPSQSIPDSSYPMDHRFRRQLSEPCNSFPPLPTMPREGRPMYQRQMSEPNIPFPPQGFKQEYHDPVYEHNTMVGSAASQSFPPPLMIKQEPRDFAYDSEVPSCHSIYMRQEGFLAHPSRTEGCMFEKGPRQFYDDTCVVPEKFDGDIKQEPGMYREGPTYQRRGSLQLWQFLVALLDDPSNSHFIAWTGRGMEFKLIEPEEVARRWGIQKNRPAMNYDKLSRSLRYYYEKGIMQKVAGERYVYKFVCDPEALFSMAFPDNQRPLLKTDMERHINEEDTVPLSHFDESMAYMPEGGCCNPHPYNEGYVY

Chain of CRX (O43186 whole entry): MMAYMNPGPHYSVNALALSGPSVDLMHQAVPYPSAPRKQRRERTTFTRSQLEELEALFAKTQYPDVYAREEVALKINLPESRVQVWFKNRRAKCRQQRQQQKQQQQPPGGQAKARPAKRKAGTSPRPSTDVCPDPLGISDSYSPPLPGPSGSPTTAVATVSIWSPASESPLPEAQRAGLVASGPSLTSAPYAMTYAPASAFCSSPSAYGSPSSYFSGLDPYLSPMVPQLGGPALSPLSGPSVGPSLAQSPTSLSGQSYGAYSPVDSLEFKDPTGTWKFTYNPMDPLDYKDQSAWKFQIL
Chain of ELF4 (Q99607 whole entry): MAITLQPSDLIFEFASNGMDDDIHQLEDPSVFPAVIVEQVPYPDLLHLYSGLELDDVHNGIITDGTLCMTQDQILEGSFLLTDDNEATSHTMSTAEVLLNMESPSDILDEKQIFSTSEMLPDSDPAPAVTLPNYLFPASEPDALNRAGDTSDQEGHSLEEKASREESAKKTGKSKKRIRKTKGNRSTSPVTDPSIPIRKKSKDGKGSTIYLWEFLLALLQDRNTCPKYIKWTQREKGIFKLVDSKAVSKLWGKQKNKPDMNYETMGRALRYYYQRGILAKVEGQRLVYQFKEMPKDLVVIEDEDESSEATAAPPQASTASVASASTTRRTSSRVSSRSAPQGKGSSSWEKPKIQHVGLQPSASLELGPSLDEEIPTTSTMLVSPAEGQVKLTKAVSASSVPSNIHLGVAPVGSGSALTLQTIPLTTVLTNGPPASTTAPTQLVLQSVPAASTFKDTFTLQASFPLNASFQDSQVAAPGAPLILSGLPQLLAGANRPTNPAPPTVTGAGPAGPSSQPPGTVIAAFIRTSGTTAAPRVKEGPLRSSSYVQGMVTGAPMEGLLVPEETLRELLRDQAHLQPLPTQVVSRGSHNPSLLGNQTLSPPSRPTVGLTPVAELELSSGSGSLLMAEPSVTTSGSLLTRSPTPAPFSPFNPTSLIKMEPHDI
Chain of HSF1 (Q00613 whole entry): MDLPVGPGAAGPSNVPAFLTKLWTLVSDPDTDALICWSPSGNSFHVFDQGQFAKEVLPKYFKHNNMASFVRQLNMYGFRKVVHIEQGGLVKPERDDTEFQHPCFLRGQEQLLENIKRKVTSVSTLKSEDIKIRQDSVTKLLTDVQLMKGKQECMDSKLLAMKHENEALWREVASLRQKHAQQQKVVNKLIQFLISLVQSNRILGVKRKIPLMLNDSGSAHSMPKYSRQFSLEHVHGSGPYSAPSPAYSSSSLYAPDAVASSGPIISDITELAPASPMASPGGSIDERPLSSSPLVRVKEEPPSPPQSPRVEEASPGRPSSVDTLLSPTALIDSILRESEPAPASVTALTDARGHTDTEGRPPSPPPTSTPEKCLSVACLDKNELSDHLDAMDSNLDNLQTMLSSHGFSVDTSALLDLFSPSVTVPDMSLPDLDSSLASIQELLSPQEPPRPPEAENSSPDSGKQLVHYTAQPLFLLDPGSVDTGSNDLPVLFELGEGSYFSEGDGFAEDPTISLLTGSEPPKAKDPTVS
Chain of ETV5 (P41161 whole entry): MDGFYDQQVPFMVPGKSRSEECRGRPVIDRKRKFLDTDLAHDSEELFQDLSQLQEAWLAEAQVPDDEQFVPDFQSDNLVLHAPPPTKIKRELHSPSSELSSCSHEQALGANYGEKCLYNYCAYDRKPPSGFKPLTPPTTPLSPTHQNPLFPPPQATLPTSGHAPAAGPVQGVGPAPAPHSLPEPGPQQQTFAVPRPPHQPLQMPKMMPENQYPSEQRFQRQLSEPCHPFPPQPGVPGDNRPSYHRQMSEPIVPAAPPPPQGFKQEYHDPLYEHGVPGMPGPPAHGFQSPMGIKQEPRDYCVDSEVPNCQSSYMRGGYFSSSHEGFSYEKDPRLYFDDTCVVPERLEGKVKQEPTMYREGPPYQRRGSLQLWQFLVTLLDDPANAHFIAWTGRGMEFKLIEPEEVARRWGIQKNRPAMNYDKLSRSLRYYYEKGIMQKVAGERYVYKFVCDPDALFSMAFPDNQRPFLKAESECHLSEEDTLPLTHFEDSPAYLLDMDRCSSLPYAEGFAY

Regarding GAATTC, the binding signal with FEV is 1.39 fold enrichment (6-mer frequency, TF over GST control); with ETV5, 1.42 fold enrichment (6-mer frequency, TF over GST control); with HSF1, 1.59 fold enrichment (6-mer frequency, TF over GST control); with SPIC, 1.51 fold enrichment (6-mer frequency, TF over GST control); in the experiment with ELF4 it was 1.36 fold enrichment (6-mer frequency, TF over GST control); in the experiment with ELK4 it was 1.27 fold enrichment (6-mer frequency, TF over GST control). Besides, the binding signal with ETV2 was 1.39 fold enrichment (6-mer frequency, TF over GST control); in the experiment with ELF3 it was 1.13 fold enrichment (6-mer frequency, TF over GST control); with CRX, 1.14 fold enrichment (6-mer frequency, TF over GST control); in the experiment with ETV1, 1.34 fold enrichment (6-mer frequency, TF over GST control).

Take TTAGTA: the binding signal was 1.05 fold enrichment (6-mer frequency, TF over GST control) with FEV; 1.15 fold enrichment (6-mer frequency, TF over GST control) with ETV5; 1.68 fold enrichment (6-mer frequency, TF over GST control) with HSF1; 1.16 fold enrichment (6-mer frequency, TF over GST control) with SPIC; 1.1 fold enrichment (6-mer frequency, TF over GST control) with ELF4; 1.12 fold enrichment (6-mer frequency, TF over GST control) in the experiment with ELK4. The binding signal was 1.22 fold enrichment (6-mer frequency, TF over GST control) with ETV2; 1.15 fold enrichment (6-mer frequency, TF over GST control) with ELF3; 2.39 fold enrichment (6-mer frequency, TF over GST control) with CRX; 1.11 fold enrichment (6-mer frequency, TF over GST control) with ETV1.

Regarding CTAAAC, the binding signal in the experiment with FEV is 1.21 fold enrichment (6-mer frequency, TF over GST control); with ETV5, 1.18 fold enrichment (6-mer frequency, TF over GST control); with HSF1, 1.26 fold enrichment (6-mer frequency, TF over GST control); with SPIC, 1.18 fold enrichment (6-mer frequency, TF over GST control); with ELF4, 1.26 fold enrichment (6-mer frequency, TF over GST control); with ELK4 it was 1.26 fold enrichment (6-mer frequency, TF over GST control). Besides, the binding signal in the experiment with ETV2 was 1.33 fold enrichment (6-mer frequency, TF over GST control); with ELF3 it was 1.18 fold enrichment (6-mer frequency, TF over GST control); with CRX, 1.47 fold enrichment (6-mer frequency, TF over GST control); with ETV1, 1.24 fold enrichment (6-mer frequency, TF over GST control).

On to TCCCGT, for which the binding signal with FEV is 1.3 fold enrichment (6-mer frequency, TF over GST control); with ETV5, 1.38 fold enrichment (6-mer frequency, TF over GST control); with HSF1 it was 1.35 fold enrichment (6-mer frequency, TF over GST control); in the experiment with SPIC, 1.28 fold enrichment (6-mer frequency, TF over GST control); in the experiment with ELF4 it was 1.23 fold enrichment (6-mer frequency, TF over GST control); in the experiment with ELK4 it was 1.41 fold enrichment (6-mer frequency, TF over GST control). In addition, the binding signal with ETV2 is 1.29 fold enrichment (6-mer frequency, TF over GST control); with ELF3, 1.37 fold enrichment (6-mer frequency, TF over GST control); with CRX it was 1.18 fold enrichment (6-mer frequency, TF over GST control); in the experiment with ETV1, 1.3 fold enrichment (6-mer frequency, TF over GST control).

As to ATAAAC, the binding signal is 1.13 fold enrichment (6-mer frequency, TF over GST control) with FEV; 1.19 fold enrichment (6-mer frequency, TF over GST control) in the experiment with ETV5; 1.27 fold enrichment (6-mer frequency, TF over GST control) with HSF1; 1.2 fold enrichment (6-mer frequency, TF over GST control) in the experiment with SPIC; 1.16 fold enrichment (6-mer frequency, TF over GST control) with ELF4; 1.13 fold enrichment (6-mer frequency, TF over GST control) in the experiment with ELK4. The binding signal with ETV2 is 1.19 fold enrichment (6-mer frequency, TF over GST control); with ELF3, 1.13 fold enrichment (6-mer frequency, TF over GST control); with CRX it was 1.5 fold enrichment (6-mer frequency, TF over GST control); with ETV1, 1.11 fold enrichment (6-mer frequency, TF over GST control).

Take TGAGCT: the binding signal was 1.09 fold enrichment (6-mer frequency, TF over GST control) with FEV; 1.07 fold enrichment (6-mer frequency, TF over GST control) in the experiment with ETV5; 1.06 fold enrichment (6-mer frequency, TF over GST control) in the experiment with HSF1; 1.03 fold enrichment (6-mer frequency, TF over GST control) in the experiment with SPIC; 1.1 fold enrichment (6-mer frequency, TF over GST control) with ELF4; 1.17 fold enrichment (6-mer frequency, TF over GST control) in the experiment with ELK4. For the same sequence, the binding signal with ETV2 was 1.19 fold enrichment (6-mer frequency, TF over GST control); in the experiment with ELF3, 1.23 fold enrichment (6-mer frequency, TF over GST control); with CRX, 1.35 fold enrichment (6-mer frequency, TF over GST control); with ETV1, 1.09 fold enrichment (6-mer frequency, TF over GST control).

Consider CGCCTC, for which the binding signal with FEV was 1.45 fold enrichment (6-mer frequency, TF over GST control); with ETV5, 1.4 fold enrichment (6-mer frequency, TF over GST control); with HSF1, 1.1 fold enrichment (6-mer frequency, TF over GST control); with SPIC it was 1.33 fold enrichment (6-mer frequency, TF over GST control); with ELF4, 1.39 fold enrichment (6-mer frequency, TF over GST control); in the experiment with ELK4, 1.14 fold enrichment (6-mer frequency, TF over GST control). In addition, the binding signal with ETV2 was 1.51 fold enrichment (6-mer frequency, TF over GST control); with ELF3 it was 1.49 fold enrichment (6-mer frequency, TF over GST control); with CRX, 1.05 fold enrichment (6-mer frequency, TF over GST control); in the experiment with ETV1, 1.42 fold enrichment (6-mer frequency, TF over GST control).
